Screening results as filed in PubChem BioAssay.
Rows were chosen to be rich in hits. Some 22% of all compounds tested hit in one or more screens of this group.
CYP2C9 act: CYP2C9 (human) activation | AID 1024 | activation factor at 5 µM | recombinant CYP2C9, luciferin-H conversion, luminescence; hits give high values; factor 1 = untreated enzyme, 0 = blocked | P11712 | 96,000 tested, 1.4% active;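 active = activation factor of 2 or more for CYP2C9 at a 5 µM dose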;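 note: 0 = sulfaphenazole-blocked wells and 1 = vehicle-only wells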
Target sequence (P11712 whole entry, looked up): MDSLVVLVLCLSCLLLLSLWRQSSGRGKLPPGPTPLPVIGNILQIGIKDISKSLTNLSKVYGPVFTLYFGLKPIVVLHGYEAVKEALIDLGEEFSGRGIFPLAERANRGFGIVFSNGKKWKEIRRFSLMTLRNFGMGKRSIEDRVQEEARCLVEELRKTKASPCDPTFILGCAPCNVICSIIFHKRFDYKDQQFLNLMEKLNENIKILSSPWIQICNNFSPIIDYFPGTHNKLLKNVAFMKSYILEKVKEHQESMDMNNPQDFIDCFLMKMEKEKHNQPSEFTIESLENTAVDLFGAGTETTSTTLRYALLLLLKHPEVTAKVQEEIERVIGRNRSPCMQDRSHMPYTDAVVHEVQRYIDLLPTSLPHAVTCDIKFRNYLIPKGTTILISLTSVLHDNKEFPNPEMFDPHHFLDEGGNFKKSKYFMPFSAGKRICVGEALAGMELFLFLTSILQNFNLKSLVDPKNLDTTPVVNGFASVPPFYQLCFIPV
CYP2C9 inhib: inhibitors of human CYP2C9. CYP2C9 Supersomes, luciferin-H conversion, luminescence. inhibition, % at 5 µM. 96,000 tested, 20% active. AID 777;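 active = blocking of liver enzyme CYP2C9 beyond about 50% at 5 µM, limit read from the data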
CYP2C19 inhib: blocks human cytochrome P450 2C19 | CYP2C19 Supersomes, luciferin-H EGE luminescence, 30 min | 96,000 tested, 21% active | inhibition, % at 5 µM | P33261 | AID 778;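 active = CYP2C19 inhibition above a set limit at 5 µM in the primary screen, cut at about 50% in these data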;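 note: plate controls were negative control wells for no effect and 2.5 mM tranylcypromine positive control for full effect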
CYP2C19 activ: activators of human cytochrome P450 2C19. P33261. recombinant CYP2C19, luciferin-H EGE luminescence; hits give high values; 0 = fully inhibited enzyme, 1 = untreated enzyme. activation factor at 5 µM. 96,000 tested, under 10 active. AID 1025;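 active = activation factor of at least 2 at 5 µM in the primary screen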;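 note: 0 = wells with 2.5 mM tranylcypromine and 1 = vehicle-only wells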
Measles CPE: protection of cells from measles virus; 140,000 tested, 1.5% active; protection (pct of control), % at 4 µM; Measles virus-infected cells, CPE protection, absorbance; in the data active = protection mostly above about 24%, no sharp cut-off; inactive = mostly below about 26%
* = called active by the depositor; nt = no result given.

SMILES | CYP2C9 act | CYP2C9 inhib | CYP2C19 inhib | CYP2C19 activ | Measles CPE
O=C(O)CC(CNS(=O)(=O)c1ccccc1)c1ccccc1 (centres undefined) | 0.9 | 5.5 | 5.8 | 0.9 | 27.3
O=C(C1CC1)N1CCc2cc(S(=O)(=O)NCCC3=CCCCC3)ccc21 | 1.1 | -12.9 | 47.5 | 0.5 | 10.4
Cc1c(NC(=O)COC(=O)C(c2ccc(Cl)cc2)C(C)C)c(=O)n(-c2ccccc2)n1C (centres undefined) | 0.4 | 57.7* | 31.2 | 0.7 | 4.0
CCCCN(C(=O)CSc1nnc(-c2ccccc2OC)n1C)c1c(N)n(Cc2ccccc2)c(=O)[nH]c1=O | nt | nt | nt | nt | 11.6
COc1ccccc1C(=O)NCC(=O)N/N=C/c1cc(Br)ccc1OCc1ccccc1 | nt | nt | nt | nt | 21.2
Cc1nonc1NC(=O)c1ccc(Cl)c(S(=O)(=O)N2CCCCC2)c1 | 1.2 | -17.9 | 68.1* | 0.3 | 2.0
CC1(C)NC(=O)N(CCOCCOc2cccc(Oc3ccccc3)c2)C1=O | 0.2 | 84.1* | 95.7* | 0 | 3.9
Cc1cc(NC(=O)c2ccco2)ncc1NC(=O)CCc1ccccc1 | 0.5 | 48.7 | 22.9 | 0.8 | 5.2
Cc1cc(NC(=O)C2C3C(=O)N(Cc4ccc(Cl)cc4)C(C(=O)NCc4ccccc4)C34C=CC2(C)O4)no1 (centres undefined) | 0.2 | 83.1* | 40.0 | 0.6 | 22.4
O=C1C(=O)N(Cc2cccnc2)C(c2ccccn2)/C1=C(/O)c1ccc(Br)cc1 (centres undefined) | 0.1 | 86.0* | -0.7 | 1 | 10.1
CCn1c(C)c(/C=N/Nc2nc3ccccc3s2)c2ccccc21 | 1 | 3.8 | 16.7 | 0.8 | 15.5
Cc1ccc(CN2C(=O)CCC2C(=O)NCCCN2CCCC(C)C2)cc1 (centres undefined) | 1 | -0.4 | -2.6 | 1 | 20.3
CC(NC(=O)C1CC2CCCC(C1)C2=O)c1ccccc1 (centres undefined) | 1.1 | -9.4 | 9.7 | 0.9 | 1.0
O=C(Nc1ccc(S(=O)(=O)N2CCCC2)cc1)c1ccc2c(=O)n3c(nc2c1)CCCCC3 | nt | nt | nt | nt | 9.9
COc1ccc(OC)c(S(=O)(=O)N2CCN(C)CC2)c1 | 0.9 | 11.9 | 45.3 | 0.5 | 1.4
Cc1cc(S(=O)(=O)N2CCN=C2c2ccccc2)ccc1F | 0.4 | 64.6* | 94.8* | 0.1 | 6.7
CCOC(=O)C1=C(O)C(Nc2nc3ccccc3s2)(C(F)(F)F)N=C1C (centres undefined) | 0.6 | 42.1 | 97.6* | 0 | 22.1
Cc1cnn(Cc2ccccc2)c1N | 1 | 4.2 | 30.1 | 0.7 | 21.9
Cn1c(C(=O)Nc2ccccc2)cc2sccc21 | 0.8 | 17.1 | 17.5 | 0.8 | 7.1
O=C(COC(=O)c1ccccn1)NCc1ccccc1Cl | nt | nt | nt | nt | 2.3
Cc1cc(NC(=O)c2noc3c2CCCC3)n(-c2ccccc2)n1 | 0.8 | 17.0 | 10.4 | 0.9 | 9.9
COC(=O)CSc1nc(-c2ccc(C)cc2)c2c(c1C#N)CCCC2 | 0.4 | 55.1* | 45.4 | 0.5 | 2.2
CCOC(=O)C1=C(C)NC(=O)C1CC(=O)Nc1ccccc1 (centres undefined) | nt | nt | nt | nt | 8.8
CCNc1ccc(S(N)(=O)=O)cc1[N+](=O)[O-] | nt | nt | nt | nt | 14.9
O=C(Nc1nccs1)c1ccc(Cl)c(S(=O)(=O)N2CCCCC2)c1 | 0.5 | 53.3* | 65.2* | 0.3 | 22.8
SMILES | CYP2C9 act | CYP2C9 inhib | CYP2C19 inhib | CYP2C19 activ | Measles CPE
Nc1nc2ccc(OC(F)(F)F)cc2s1 | nt | nt | nt | nt | 64.2
O=C(CN1CCCN(S(=O)(=O)c2ccc(Br)s2)CC1)Nc1ccc(Cl)cc1 | 1.2 | -22.2 | 88.3* | 0.1 | 12.8
c1ccc(OCc2nn3c(C4CCCCC4)nnc3s2)cc1 | 0.5 | 51.3* | 13.5 | 0.9 | 0.7
O=C(c1cc(-c2ccccn2)nc2ccc(Br)cc12)N1CCc2ccccc2C1 | 0.1 | 88.7* | 87.1* | 0.1 | 13.0
Cc1nnsc1NC(=O)OCc1ccccc1Cl | 0.7 | 28.2 | 76.4* | 0.2 | 15.0
COc1ccc(S(=O)(=O)Nc2ccc(S(=O)(=O)N3CCOCC3)cc2)cc1C | 0.1 | 92.7* | 76.2* | 0.2 | 3.6
C=CCN1C(=O)N/C(=C/c2ccccc2OCC(=O)Nc2ccc(F)cc2)C1=O | nt | nt | nt | nt | 7.4
Cc1ccccc1Cn1cc(NC(=O)COc2ccccc2)cn1 | 0.6 | 42.3 | 20.7 | 0.8 | nt
COc1ccccc1N(CC(=O)NCc1ccccc1)C(=O)CCC(=O)Nc1ccccn1 | nt | nt | nt | nt | 20.7
O=C(Cc1ccc(Br)cc1)c1ccc(O)cc1O | 0.5 | 53.8* | 70.7* | 0.3 | 29.5
O=C(c1noc2c1CCc1ccccc1-2)N1CCOCC1 | 3.2* | -216.0 | 11.6 | 0.9 | 3.5
COc1ccccc1NC(=O)C(C)N1CCN(C/C=C/c2ccccc2)CC1 (centres undefined) | 0.6 | 36.8 | 60.0* | 0.4 | 10.1
O=C(c1ccccc1C(=O)N1CCN(c2ccccc2)CC1)N1CCN(c2ccccc2)CC1 | 0.3 | 70.4* | 32.5 | 0.7 | 16.9
